Test results from PubChem BioAssay (Tox21).
Inconclusive results are not listed. Where a call stands in place of a potency, no number is given. Activity calls are given as the source filed them. Calls follow the shape of the dose curve; as a rule, active = well fitted cell-killing curve with a large enough effect in the repeat runs; inconclusive = weak or mixed curves, or effect the other way; inactive = no such curve, though single readings can be large or run the other way.

Experiment: Caspase-3/7 induction in CHO-K1 cells by small molecules, qHTS cell viability counter screen (AID 1346979); also: nearly all actives have a fitted effect of over 35% in size
Conditions: CellTiter-Fluor fluorescence, 17 h; series mostly up to 92.4 µM
Excerpt: National Center for Advancing Translational Sciences [NCATS]
NIH Chemical Genomics Center [NCGC]
U.S. Environmental Protection Agency [EPA]
National Institutes of Environmental Health Sciences [NIEHS]
National Toxicology Program [NTP]
U.S. Food and Drug Administration [FDA]
Apoptosis is a process of programmed cell death and plays a central role in the development of multicellular organisms. It is a highly regulated process and induces cell death by activating caspases, which are the members of cysteine aspartic acid-specific protease (caspase) family. Caspases involved in apoptosis are classified by their mechanism of action as initiator caspases (caspase-2, -8, -9 and -10) and executioner caspases (caspase-3, -6, and -7). Inhibition of apoptosis results in number of cancers, autoimmune diseases, inflammatory diseases and viral infection. To identify small molecule compounds that induce apoptosis, a homogeneous, luminescent Caspase-Glo 3/7 assay was used. Wild type CHO-K1 cells were used to screen Tox21 libraries for identifying caspase-3/7 activity inducers. Also cytotoxicity of the compounds was tested in parallel by measuring the cell viability using CellTiter-Fluor assay system in the same wells.
Tox21 Assay Protocol Summary:
CHO-K1 cells were dispensed at 1,500 per well in 5uL of culture medium into white solid bottom 1536-well plates (Corning Life Sciences, Corning, NY) using a Multidrop Combi (Thermo Scientific, Waltham, MA) dispenser. The assay plates were incubated at 37 C and 5% CO2 for 5hr, and then 23nL of compounds dissolved in DMSO and positive control were transferred using a Pintool station (Wako, San Diego, CA). The assay plates were incubated at 37C and 5% CO2 for 17hr. For cytotoxicity read, after 16hr incubation at 37C, 1uL CellTiter-Fluor reagent (Promega Corporation, Madison, WI) was added to each well of the assay plates using Flying Reagent Dispenser (FRD, Aurora Discovery, San Diego, CA). After 1hr incubation at 37C and 5% CO2, the fluorescence signal was quantified using a ViewLux plate reader (PerkinElmer, Shelton, CT).
Potency is read from the fitted curve at half-maximal effect.

| Structure (SMILES) | Potency |
| --- | --- |
| CC(C)CC(C)(C)C | inactive |
| Nc1nc(Cl)nc2c1ncn2[C@H]1C[C@H](O)[C@@H](CO)O1 | inactive |
| Cc1ccc(NC(=O)c2ccc(CN3CCN(C)CC3)cc2)cc1Nc1nccc(-c2cccnc2)n1 | 23.7 µM (active) |
| O=[N+]([O-])c1ccccc1CCO | inactive |
| C1CCN(CN2CCCCC2)CC1 | inactive |
| CC1(C)CC(O)CC(C)(C)N1[O] | inactive |
| CC1(C)C(=O)NC(=O)N1CO | inactive |
| CCCCCCCCC(=O)OCC(C)OC(=O)CCCCCCCC (stereo not given) | inactive |
| NC(=O)c1ccccc1 | inactive |
| N#C[C@@H]1CC(F)(F)CN1C(=O)CNC1CC2CCC(C1)N2c1ncccn1 (stereo not given in full) | inactive |
| CCCCCCCCCCCCN1CCOCC1 | inactive |
| C=CC(C)(O)CC/C=C(/C)CCC=C(C)C (stereo not given) | inactive |
| CC(=O)CC/C=C(\C)CC/C=C(\C)CC/C=C(\C)CCC=C(C)C | inactive |
| COC(=O)/C=C/C(C)=C\C=C\C(C)=C\C=C\C=C(C)\C=C\C=C(C)\C=C\C(=O)O | inactive |
| O=C1c2ccccc2C(=O)C1c1ccc2cc(S(=O)(=O)O)cc(S(=O)(=O)O)c2n1 | 33.1 µM (active) |
| CCCc1nc(C)c2c(=O)[nH]c(-c3cc(S(=O)(=O)N4CCN(CC)CC4)ccc3OCC)nn12 | inactive |
| Cc1c(Nc2ncccc2C(=O)O)cccc1C(F)(F)F | inactive |
| CC(=O)Nc1ccn(C2COC(COC(=O)c3ccccc3)O2)c(=O)n1 (stereo not given) | inactive |
| Cc1nc2sccn2c(=O)c1CCN1CCC(=C(c2ccc(F)cc2)c2ccc(F)cc2)CC1 | inactive |
| C[C@H]1C[C@H]2[C@@H]3CCC4=CC(=O)C=C[C@]4(C)[C@@]3(F)[C@@H](O)C[C@]2(C)[C@@]1(O)C(=O)COP(=O)(O)O | inactive |

| Structure (SMILES) | Potency |
| --- | --- |
| O=[N+]([O-])c1cccc(I)c1 | inactive |
| CC(C)(C)c1cc(C=O)cc(C(C)(C)C)c1O | inactive |
| Cc1cccc(C)c1NC(=O)CN1CCCC1 | inactive |
| CC(C)Oc1ccccc1O | inactive |
| O=c1[nH]nc(-c2ccc([N+](=O)[O-])o2)o1 | 61.1 µM (active) |
| COC(=O)C(C)(C)C | inactive |
| COc1ccc(C(=O)Nc2ccccc2)cc1[N+](=O)[O-] | inactive |
| C/C(=C(\CCO)SS/C(CCO)=C(\C)N(C=O)Cc1cnc(C)nc1N)N(C=O)Cc1cnc(C)nc1N | inactive |
| O=C(O)CCc1nc2ccccc2[nH]1 | inactive |
| CCc1c(C)[nH]c2c1C(=O)C(CN1CCOCC1)CC2 (stereo not given) | inactive |
| CCCCOC(=O)C(C)Oc1ccc(Oc2ccc(C(F)(F)F)cn2)cc1 (stereo not given) | inactive |
| CCOC(OCC)OCC | inactive |
| OCCOc1cccc(OCCO)c1 | inactive |
| CCCOC(C)=O | inactive |
| CCN(CCCCOC(=O)c1ccc(OC)c(OC)c1)C(C)Cc1ccc(OC)cc1 (stereo not given) | inactive |
| CNc1ccccc1 | inactive |
| CCn1nc(Cc2ccccc2)cc1C1CCN(C[C@H]2C[C@H](N(C)[C@@H](C(=O)O)C(C)C)C[C@@H]2c2cccc(F)c2)CC1 | inactive |
| Cc1ccccc1CCO | inactive |
| Nc1ccccc1Nc1ccccc1 | 27.4 µM (active) |
| O=c1c2ccccc2oc2ccccc12 | inactive |
